The text below walks through data of PubChem BioAssay (Tox21).

Values joined by “and” are separate entries in the source; they are usually repeats but may differ in a detail not shown here. Equal values may be shown once. Records with an inconclusive call do not appear. Where a call stands in place of a potency, no number is given. Where a structure was tested more than once in an assay, its records may differ in their call. Active and inactive are the calls of the source. Calls follow the shape of the dose curve; as a rule, active = well fitted activation curve with a large enough effect in the repeat runs; inconclusive = weak or mixed curves; inactive = flat fitted curve, though single readings scatter.
Potency is read from the fitted curve at half-maximal effect.

This assay is described as follows: A CellTox Green Cytotoxicity Assay to monitor cytotoxicity in HepG2 cells - 40 hour (AID 1224879). Also: nearly all actives have a fitted effect of over 40% in size. As to conditions: CellTox Green fluorescence; series mostly up to 76.8 µM; cytotoxicity increase: at the top concentration. An excerpt:
National Center for Advancing Translational Sciences [NCATS]
NIH Chemical Genomics Center [NCGC]
U.S. Environmental Protection Agency [EPA]
National Institutes of Environmental Health Sciences [NIEHS]
National Toxicology Program [NTP]
Cell-based models are critical for drug discovery. Determining the natural cytotoxic effects resulting from test compounds is an essential research activity. A CellTox Green Cytotoxicity Assay to monitor cytotoxicity in real time of continues cell culture during 40 hours of the compound treatment was used to screen Tox21 10K library compounds in HepG2 cells. CellTox Green Cytotoxicity Assay is a nonlytic, homogeneous, biofluorescent method to measure cytotoxicity in cell culture after experimental manipulation. The assay system uses a proprietary asymmetric cyanine dye that is excluded from viable cells but preferentially stains the dead cell's DNA. […] Viable cells produce no appreciable increases in fluorescence. Therefore, the fluorescence signal produced by the binding interaction with dead cell DNA is proportional to cytotoxicity.
The mixture of HepG2 cell suspension and reagents were dispensed at 600cells/6 ul/well in 1536-well tissue culture treated black solid bottom plates using a Multidrop dispenser. After the assay plates were incubated at a 37 C/5% CO2 incubator for 5 hours, 23 nL of compounds dissolved in DMSO, positive and negative controls was transferred to the assay plate by a pintool work station. The plates were incubated at 37 C for 40 hours. The fluorescence intensity were measured at 0h, 8h, 16h, 24h, 32h and 40h time points using ViewLux plate reader during compound treatment.
For the compound `OCC#CCO`, the Potency entry was “inactive”.

`O=Nc1ccc(O)cc1`: the Potency entry was “inactive”.

Take `c1ccc2ccccc2c1`: the Potency result is “inactive”.

In the case of `O=[N+]([O-])c1cc(N(CCO)CCO)ccc1NCCO`, the Potency entry was “inactive”.

Take `Nc1cc(-c2ccncc2)c[nH]c1=O`: the Potency entry was “inactive”.

As to `Cc1ccc(N)c(S(=O)(=O)O)c1`, the Potency result was “inactive”.

With `NC(=O)/N=N/C(N)=O`, the Potency result was “inactive”.

Regarding `ClC1=C(Cl)C(Cl)(Cl)C(Cl)=C1Cl`, the Potency is 22 µM (active).

Consider `CC(C)(CO)COC(=O)C(C)(C)CO`, for which the Potency entry was “inactive”.

For `CN(C)c1ccc(C(=N)c2ccc(N(C)C)cc2)cc1`, the Potency is 4.31 µM (active) and 18.8 µM (active).

Turning to `CCCCCCC(C)(C)S`, the Potency entry is “inactive”.

`COC(=O)c1ccc(C(=O)OC)cc1`: the Potency was 22.2 µM (active) and inactive.

For `O=C1N=C(O)CN1/N=C/c1ccc(-c2ccc([N+](=O)[O-])cc2)o1`, the Potency entry was “inactive”.

As for `CCCCNC(N)=O`, the Potency entry is “inactive”.

Take `CC1=C(CC(=O)O)c2cc(F)ccc2/C1=C\c1ccc(S(C)=O)cc1` (stereo not given): the Potency entry was “inactive”.

Take `CS(=O)(=O)Nc1ccc([N+](=O)[O-])cc1Oc1ccccc1`: the Potency result was “inactive”.

Turning to `CC[Si](OC(C)=O)(OC(C)=O)OC(C)=O`, the Potency entry was “inactive”.

With `C=C1C2CCC(C2)C1(C)C` (stereo not given), the “cytotoxicity increase” value is -13.5% (inactive).

As for `CCCCCCCCCCCCOCC1CO1` (stereo not given), the Potency result was “inactive”.

Regarding `Nc1nc2ncc(CNc3ccc(C(=O)N[C@@H](CCC(=O)O)C(=O)O)cc3)nc2c(=O)[nH]1`, the Potency result was “inactive”.

Regarding `C[C@@H](O)[C@H]1C(=O)N2C(C(=O)O)=C(S[C@@H]3CN[C@H](C(=O)N(C)C)C3)[C@H](C)[C@H]12`, the Potency result was “inactive”.

In the case of `NCCc1ccc(O)c(O)c1`, the Potency result was “inactive”.

On to `CC(C)(N=C=O)c1cccc(C(C)(C)N=C=O)c1`, for which the Potency result was “inactive”.

For `O=S(=O)(O)c1cc(S(=O)(=O)O)c2c(N=Nc3ccccc3)c(O)ccc2c1`, the Potency entry is “inactive”.

On to `Cc1cc(=O)[nH]c(C(C)C)n1`, for which the Potency entry is “inactive”.

On to `CN(C)c1cccc(O)c1`, for which the “cytotoxicity increase” value is 3.23% (inactive).

`Nc1c(S(=O)(=O)O)cc(Br)c2c1C(=O)c1ccccc1C2=O`: the Potency entry was “inactive”.

Regarding `O=S(=O)(Oc1ccc(Cl)cc1Cl)c1ccccc1`, the Potency result is “inactive”.

For `O=S(=O)(O)CCS`, the Potency result was “inactive”.

Take `O=C(O)c1cc(-c2ccccc2)nc2ccccc12`: the Potency result was “inactive”.

As for `NS(=O)(=O)c1cc2c(cc1Cl)NC=NS2(=O)=O`, the Potency result was “inactive”.

On to `CC(C)Cc1ccccc1`, for which the Potency result is “inactive”.

For `Oc1ccc(OCc2ccccc2)cc1`, the “cytotoxicity increase” value was -1.03% [at 35.3 µM] (inactive).

Consider `O=[N+]([O-])C(CO)(CO)CO`, for which the Potency entry is “inactive”.

For the compound `CCCCOCCO`, the Potency result is “inactive”.

Turning to `Cn1c([N+](=O)[O-])cnc1COC(N)=O`, the Potency entry is “inactive”.

As for `S=c1nc[nH]c2nc[nH]c12`, the Potency result is “inactive”.

`C[C@@H]1O[C@@H](OC[C@H]2O[C@@H](Oc3c(-c4ccc(O)c(O)c4)oc4cc(O)cc(O)c4c3=O)[C@H](O)[C@@H](O)[C@@H]2O)[C@H](O)[C@H](O)[C@H]1O`: the Potency result was “inactive”.

On to `Oc1ccc2ccccc2c1N=Nc1ccccc1`, for which the “cytotoxicity increase” value was 0.451% (inactive).

Consider `NC(=O)NNc1ccccc1`, for which the Potency result was “inactive”.
